This note sets out measurements from PubChem BioAssay AID2524 (Sanford-Burnham Center for Chemical Genomics, 2010).

Screen size: about 330,000 compounds; about 540 (0.16%) were called active. Only a selection was taken, and actives are over-represented in it overall. Values without a mark were called inactive.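 The calls were made as follows: active = activation factor of the enzyme at least 2-fold when tested at 20 µM; inactive = the rest.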

The target in the test is Intestinal-type alkaline phosphatase (Homo sapiens) (UniProt P09923). Description: human IAP activators, primary screen, biochemical, luminescence, uHTS (AID 2524). The conditions noted are these: purified human IAP, CDP-Star luminescence, 30 min; at 10 µM; stronger effect = higher value; 1 = vehicle-only enzyme, 0 = enzyme-free background.
Chain of Intestinal-type alkaline phosphatase (Homo sapiens) (P09923 whole entry, looked up): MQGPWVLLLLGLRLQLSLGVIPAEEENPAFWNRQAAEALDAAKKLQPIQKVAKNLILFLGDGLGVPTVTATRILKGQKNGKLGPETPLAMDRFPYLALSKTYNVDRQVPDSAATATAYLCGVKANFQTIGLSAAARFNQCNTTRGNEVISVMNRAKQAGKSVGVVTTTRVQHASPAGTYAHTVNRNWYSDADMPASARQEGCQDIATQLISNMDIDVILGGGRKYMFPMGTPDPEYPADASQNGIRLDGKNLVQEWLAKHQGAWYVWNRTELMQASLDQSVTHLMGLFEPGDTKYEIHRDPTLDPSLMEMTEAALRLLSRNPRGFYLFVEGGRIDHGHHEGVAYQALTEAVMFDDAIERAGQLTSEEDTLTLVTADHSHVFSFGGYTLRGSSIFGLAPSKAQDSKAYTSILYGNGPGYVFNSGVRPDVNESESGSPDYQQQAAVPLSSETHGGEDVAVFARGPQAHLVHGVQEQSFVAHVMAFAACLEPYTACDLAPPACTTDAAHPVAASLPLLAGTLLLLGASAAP
As for `CCCOCC(O)CC(CC)C(=O)NNC(=S)Nc1ccccc1` (centres undefined), the activation factor is 2.11 (active).
Regarding `O=C(O)CCC(=O)Nc1ccc(OCC2CCCO2)cc1` (centres undefined), the activation factor is 0.853.
For `Cc1ccc(C(=O)COC(=O)CCCC(=O)NC2CCCCC2)cc1[N+](=O)[O-]` the value was 0.908.
`CCN(CC(=O)Nc1c(F)cccc1F)C(=O)C1CCC1`: the activation factor is 1.05.
With `O=C(N/N=C/c1ccc(Br)o1)c1cncc(Br)c1`, the activation factor was 1.05.
For `C#CCOCCOCCOCCNc1nc(N2CCN(C(=O)CCCCCCCCCCNC(=O)[C@H](CCCCN)n3cc(C)nn3)CC2)nc(N2CCN(C(=O)CCCCCCCCCCNC(=O)[C@H](CO)n3cc(CCCSC)nn3)CC2)n1` the value was 1.1; for `CCOc1ccccc1N1C(=O)CC(Sc2nccc(C)n2)C1=O` (centres undefined), 1.29.
To `O=C(COc1ccc2c(C(F)(F)F)cc(=O)oc2c1)Nc1ccc2c(c1)OCCO2` belongs 1.02; to `Cc1ccc(OCC(=O)Nc2ccccc2C(=O)NC2CC2)cc1`, 0.945; to `Cc1ccccc1C(=O)NCC(c1ccco1)N1CCc2ccccc21` (centres undefined), 0.802.
To `COc1cc(NC(=O)NCC2CCN(Cc3ccc(C)cc3)CC2)cc(OC)c1OC` belongs 2.12 (active).
Take `O=C(NCc1ccccc1Cl)c1ccc2c(=O)n(CC3CCCO3)c(=S)[nH]c2c1` (centres undefined): the activation factor was 0.824.
To `CCOc1ccc(C(=O)COC(=O)c2ccc(-n3cnnn3)cc2)cc1` belongs 1.05; to `Oc1ccc(Br)cc1/C=N/Nc1ccccn1`, 1.22.
To `O=C(CCCCO)c1ccc(O)c(Cl)c1` belongs 1.08; to `CCC(C(=O)Nc1ccc2c(c1)OCCO2)c1ccccc1` (centres undefined), 0.871; to `Cc1cccc(NS(=O)(=O)c2cccc(C(=O)NNC(=O)c3ccccc3O)c2)c1`, 2.18 (active).
To `Cc1cccc(NC(=O)CSc2nnc(CCCCCNC(=O)OC(C)(C)C)o2)c1C` belongs 0.854; to `CN(CCc1ccccn1)C(=O)CCC1CCCN(Cc2ccccc2OC(F)F)C1` (centres undefined), 1.17.
For `CN(C)C(CNC(=O)c1cccc(C#N)c1)c1ccco1` (centres undefined), the activation factor is 0.873.
As for `CN(c1ccccc1)S(=O)(=O)c1cccc(NC(=O)Cc2ccc(Cl)cc2)c1`, the activation factor is 1.01.
To `CCCCCCCCc1c(O)nc(-n2[nH]c(C)c(CCO)c2=O)[nH]c1=O` belongs 2.2 (active).
For `COCCN(C(=S)Nc1ccccc1OC)C1CCN(C(C)C)CC1` the value was 1.12; for `Cn1cc(S(=O)(=O)N2CCN(c3ccc(F)cc3)CC2)c(=O)n(C)c1=O`, 1.04.
